Assay outcomes from PubChem.
A selection: hits, their analogues and other compounds. The true share with any hit is near 9.6%.
HCT116 PTEN-null: PTEN-deleted cell growth suppression | HCT116 PTEN-null viability, CellTiter-Glo, 60 h; active compounds read low | viability, % at 10 µM | hit rate 1.2% among 140,000 | AID 827;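 active = viability at or below a set limit, 4 SD under the median of all tested compounds, cut at about 3.7% in these data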;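 note: PTEN knockout HCT116 line with beta catenin targeted HCT116 as companion control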
bCat KO growth: beta-catenin-lacking colon tumor cell growth suppression; HCT116 beta-catenin knockout viability, CellTiter-Glo, 60 h; active compounds read low; viability, % at 10 µM; hit rate 1.5% among 140,000;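 active = viability at or under a set limit, the compound median less 4 SD, cut at about 6% in these data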;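 note: 0% = Hyamine 1622 control at 20 µM and 100% = untreated cell control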
Ins promoter up: MIN6 insulin promoter up-regulation | MIN6 insulin promoter-GFP reporter, high-content imaging; active compounds read high | z-score at 5 µM | hit rate 0.3% among 190,000;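 active = z-score above 3 at 5 µM with at least 500 cells counted in the well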
Lmaj promast: Leishmania major promastigote growth inhibition | Leishmania major promastigotes, resazurin fluorescence viability | hit rate 9% among 200,000 | inhibition, % at 10 µM | AID 1063; in the data active = inhibition above about 50%;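 note: promastigotes grown with compound for 44 hours at 28 °C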
Autophagy HCS: modulators of autophagy | AID 463193 | calls only at 10 µM (by protocol) | hit rate 0.98% among 190,000 | MEF GFP-LC3 puncta imaging; test concentration mostly 10 µM;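 active = percentage of spot-positive cells more than 3 SD above its plate mean, without a fluorescence outlier flag or 80% toxicity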;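 note: spot-positive cell cutoff set from DMSO-treated cells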
Insulin prom inh: TRM-6 insulin promoter activity inhibition; hit rate 0.9% among 130,000; TRM-6 cells (human fetal islet line), insulin promoter-eGFP reporter, imaging; reporter expression induced with tamoxifen; inhibition, % at 2 µM;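 active = inhibition above the mean plus 3 SD, with well images judged a real hit on visual review, cut at about 60% in these data, passing the limit was not always enough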
* marks the source's active call; other numbers are inactive results; i = inactive; · = no result shown; + = active, no number.

SMILES | HCT116 PTEN-null | bCat KO growth | Ins promoter up | Lmaj promast | Autophagy HCS | Insulin prom inh
C=CCSc1ccsc1C(=O)O | 99 | 98 | · | -7 | i | -31
CCOC(=O)c1oc2ccc(CNCCO)c(Cl)c2c1C | 94 | 92 | -0.85 | 97* | i | -184
COC(=O)c1ccc(N/C=C\C(=O)c2ccc3c(c2)OCO3)cc1 | · | · | 0.02 | -6 | i | 50
COc1ccc(-c2nn(-c3ccccc3)cc2/C=N/NS(=O)(=O)c2ccccc2)cc1 | 64 | 93 | 0.07 | 9 | i | ·
CCn1c(Cn2nnc(-c3ccccc3)n2)nnc1SCC(=O)Nc1ccc(C(C)=O)cc1 | 77 | 83 | 4.9* | -1 | i | 10
O=C(c1ccc(-c2ccccc2)cc1)C1CCCN(Cc2ccncc2)C1 (configuration not stated) | · | · | -1.1 | 93* | i | ·
Cc1cccc(C(=O)NC(=S)N2CCN(C(=S)NC(=O)c3cccc(C)c3)CC2)c1 | 66 | 74 | -0.39 | 73* | i | 14
CN(C)c1nc(SCC#N)nc(N2CCOCC2)n1 | 94 | 87 | -0.88 | -1 | i | 40
Cn1c(NCc2c(O)ccc3ccccc23)nc2ccccc21 | 73 | 83 | -1.6 | 100* | i | 7
Cc1nn(CCCC(=O)Nc2cc(Oc3ccc(F)cc3)cc([N+](=O)[O-])c2)c(C)c1[N+](=O)[O-] | 31 | 43 | 1.2 | 100* | i | -7
CC12C(=O)N(c3ccccc3C(=O)O)C(=O)C1C1C=CC2C1 (configuration not stated) | 104 | 100 | 0.15 | 6 | i | -14
CCOc1cc(/C=N/NC(=O)CSc2nncn2C)ccc1OCc1ccccc1 | 101 | 98 | -0.28 | -1 | i | 3
CC1CCN(CC(=O)Nc2ccc(N3CCCCCC3)cc2)CC1 | · | · | 2 | 78* | i | ·
Cc1ccc(-c2csc3ncnc(SCC(=O)Nc4nnc(C)s4)c23)cc1 | 102 | 86 | -0.01 | -7 | i | -9
CC(C)(CO)NCc1cc(Br)ccc1OCc1ccccc1 | 60 | 55 | -0.15 | 24 | i | -50
Cc1cc(C)c2c(N)c(S(=O)(=O)c3ccccc3)sc2n1 | 71 | 73 | 1.7 | 0 | i | -27
Cc1cccc(Nc2nnc(SCC(=O)Nc3cccc(S(=O)(=O)N4CCCCC4)c3)s2)c1 | 65 | 64 | -0.41 | 43 | i | 0
CCc1cccc(CC)c1NC(=O)COC(=O)/C(C#N)=C/c1ccc(OC)cc1 | 100 | 89 | 0.62 | 46 | i | 5
Fc1ccc(-c2nn(-c3ccccc3)cc2CNCc2ccccc2)cc1 | · | · | -0.55 | 80* | i | ·
CC1CCc2c(nc3sc4c(c3c2N)CCCC4)C1 (configuration not stated) | 58 | 61 | 1.1 | 97* | i | -143
COC(=O)C(C)(C)ONC(=O)Nc1ccccc1Br | 96 | 96 | 0.29 | 69* | i | 21
CCc1ccc2c(c1)c(N=NC1=NC(=O)CS1)c(O)n2C | 85 | 98 | -0.3 | 2 | i | 79*
S=c1[nH]nc(-c2cccnc2)n1/N=C/c1cccs1 | 89 | 85 | 0.77 | -11 | i | -9
Cc1ccc(NC(=S)NCCCN2CCOCC2)cc1 | 93 | 90 | -0.34 | 78* | i | -19
Cc1nc(SCCO)c([N+](=O)[O-])[nH]1 | · | · | -0.23 | · | · | ·
SMILES | HCT116 PTEN-null | bCat KO growth | Ins promoter up | Lmaj promast | Autophagy HCS | Insulin prom inh
COc1ccc2sc(NC(C)=O)nc2c1 | 84 | 76 | -0.51 | 0 | i | 79*
CC(C)C(c1nnnn1Cc1ccccc1)N1CCN(Cc2ccco2)CC1 (configuration not stated) | 99 | 99 | -0.24 | 9 | i | ·
COC(=O)c1cc2c(cc1NC(=O)CSCCc1ccccn1)OCO2 | 93 | 88 | 0.96 | -1 | i | ·
CCC(C)c1ccccc1NC(=O)CN1CCN(C/C=C/c2ccccc2)CC1 (configuration not stated) | 59 | 61 | -0.58 | 96* | i | 8
Cc1cccnc1Nc1nc(-c2ccccn2)cs1 | 0.8* | 0.7* | -0.9 | 100* | i | -143
COc1cccc(CC2(CO)CCCN(S(=O)(=O)N(C)C)C2)c1 (configuration not stated) | · | · | 0.51 | -5 | i | ·
CC(C)(C)n1nnnc1C(c1cccs1)N(Cc1ccccc1)Cc1ccco1 (configuration not stated) | 42 | 38 | -2.9 | 12 | i | -42
CCc1ccc(OCC(O)CN2CCC(CN3C(=O)c4cccc5cccc(c45)C3=O)CC2)cc1 (configuration not stated) | 1.2* | 1.1* | -0.36 | 100* | i | -52
